Test results as given in ChEMBL document CHEMBL2218924, “A broad activity screen in support of a chemogenomic map for kinase signalling research and drug discovery” (Biochem J, 2013).

How the values were obtained:
[1] = target: T1, Serine/threonine-protein kinase 17A (Homo sapiens) (UniProt Q9UEE5); details: at 10 µM
T1 sequence (whole entry): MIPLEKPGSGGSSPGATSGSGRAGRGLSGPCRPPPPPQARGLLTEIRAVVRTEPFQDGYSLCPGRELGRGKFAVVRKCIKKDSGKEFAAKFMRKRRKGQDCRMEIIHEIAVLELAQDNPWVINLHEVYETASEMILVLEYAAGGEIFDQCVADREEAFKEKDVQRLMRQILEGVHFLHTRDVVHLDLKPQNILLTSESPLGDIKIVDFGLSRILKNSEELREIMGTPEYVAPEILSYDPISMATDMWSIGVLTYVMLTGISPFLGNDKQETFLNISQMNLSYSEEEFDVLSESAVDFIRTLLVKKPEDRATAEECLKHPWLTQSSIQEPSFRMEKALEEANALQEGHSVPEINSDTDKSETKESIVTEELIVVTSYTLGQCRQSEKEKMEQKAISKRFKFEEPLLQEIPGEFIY

[2] = target: T2, Dual specificity tyrosine-phosphorylation-regulated kinase 2 (Homo sapiens) (UniProt Q92630); details: at 1 µM
T2 sequence (whole entry): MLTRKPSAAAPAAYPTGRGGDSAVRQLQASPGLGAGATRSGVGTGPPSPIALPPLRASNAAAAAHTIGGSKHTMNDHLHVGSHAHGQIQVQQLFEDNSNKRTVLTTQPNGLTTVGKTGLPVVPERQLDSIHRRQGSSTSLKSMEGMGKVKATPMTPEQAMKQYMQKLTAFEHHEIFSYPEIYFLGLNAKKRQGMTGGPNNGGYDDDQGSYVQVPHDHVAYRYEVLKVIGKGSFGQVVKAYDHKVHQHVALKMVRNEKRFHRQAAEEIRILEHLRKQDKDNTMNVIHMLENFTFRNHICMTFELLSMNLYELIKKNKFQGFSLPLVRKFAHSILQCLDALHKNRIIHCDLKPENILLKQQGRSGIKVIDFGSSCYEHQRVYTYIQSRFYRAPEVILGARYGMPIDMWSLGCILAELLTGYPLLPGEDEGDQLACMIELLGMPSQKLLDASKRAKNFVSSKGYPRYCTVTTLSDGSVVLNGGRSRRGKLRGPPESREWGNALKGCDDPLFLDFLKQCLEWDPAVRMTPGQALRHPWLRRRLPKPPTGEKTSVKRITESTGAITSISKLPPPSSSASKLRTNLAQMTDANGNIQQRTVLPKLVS

[3] = target: T2, Dual specificity tyrosine-phosphorylation-regulated kinase 2 (Homo sapiens); details: at 10 µM
[4] = target: T3, Ephrin type-A receptor 1 (Homo sapiens) (UniProt P21709); details: at 1 µM
T3 sequence (whole entry): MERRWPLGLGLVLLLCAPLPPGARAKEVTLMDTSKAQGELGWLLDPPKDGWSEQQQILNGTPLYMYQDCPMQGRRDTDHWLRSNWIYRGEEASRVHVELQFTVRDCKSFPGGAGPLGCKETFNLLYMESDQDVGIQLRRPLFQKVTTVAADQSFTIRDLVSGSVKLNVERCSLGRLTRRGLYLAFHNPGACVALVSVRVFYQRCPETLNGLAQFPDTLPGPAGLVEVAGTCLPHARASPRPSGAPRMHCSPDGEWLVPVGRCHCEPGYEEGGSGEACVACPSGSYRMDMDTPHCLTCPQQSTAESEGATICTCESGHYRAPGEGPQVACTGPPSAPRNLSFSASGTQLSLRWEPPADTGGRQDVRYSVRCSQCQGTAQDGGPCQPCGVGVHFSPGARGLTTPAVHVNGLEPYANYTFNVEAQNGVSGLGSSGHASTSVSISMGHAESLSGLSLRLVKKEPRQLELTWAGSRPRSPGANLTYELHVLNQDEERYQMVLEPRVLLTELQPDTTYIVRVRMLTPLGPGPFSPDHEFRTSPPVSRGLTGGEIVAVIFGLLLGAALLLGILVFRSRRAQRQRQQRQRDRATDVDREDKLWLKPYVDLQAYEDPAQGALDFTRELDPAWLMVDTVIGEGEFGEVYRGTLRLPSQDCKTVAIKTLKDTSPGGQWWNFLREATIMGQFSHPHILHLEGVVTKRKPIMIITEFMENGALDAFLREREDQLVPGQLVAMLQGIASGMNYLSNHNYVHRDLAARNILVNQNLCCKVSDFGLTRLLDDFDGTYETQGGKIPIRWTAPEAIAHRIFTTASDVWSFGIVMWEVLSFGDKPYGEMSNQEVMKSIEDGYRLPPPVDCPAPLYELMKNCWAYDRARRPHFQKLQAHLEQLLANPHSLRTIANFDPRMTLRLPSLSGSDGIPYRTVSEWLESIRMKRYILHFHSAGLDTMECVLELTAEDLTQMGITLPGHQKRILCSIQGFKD

[5] = target: T3, Ephrin type-A receptor 1 (Homo sapiens); details: at 10 µM
[6] = target: Ephrin type-A receptor 2 (Homo sapiens) (UniProt P29317); details: at 1 µM
Sequence of Ephrin type-A receptor 2 (Homo sapiens) (P29317 whole entry): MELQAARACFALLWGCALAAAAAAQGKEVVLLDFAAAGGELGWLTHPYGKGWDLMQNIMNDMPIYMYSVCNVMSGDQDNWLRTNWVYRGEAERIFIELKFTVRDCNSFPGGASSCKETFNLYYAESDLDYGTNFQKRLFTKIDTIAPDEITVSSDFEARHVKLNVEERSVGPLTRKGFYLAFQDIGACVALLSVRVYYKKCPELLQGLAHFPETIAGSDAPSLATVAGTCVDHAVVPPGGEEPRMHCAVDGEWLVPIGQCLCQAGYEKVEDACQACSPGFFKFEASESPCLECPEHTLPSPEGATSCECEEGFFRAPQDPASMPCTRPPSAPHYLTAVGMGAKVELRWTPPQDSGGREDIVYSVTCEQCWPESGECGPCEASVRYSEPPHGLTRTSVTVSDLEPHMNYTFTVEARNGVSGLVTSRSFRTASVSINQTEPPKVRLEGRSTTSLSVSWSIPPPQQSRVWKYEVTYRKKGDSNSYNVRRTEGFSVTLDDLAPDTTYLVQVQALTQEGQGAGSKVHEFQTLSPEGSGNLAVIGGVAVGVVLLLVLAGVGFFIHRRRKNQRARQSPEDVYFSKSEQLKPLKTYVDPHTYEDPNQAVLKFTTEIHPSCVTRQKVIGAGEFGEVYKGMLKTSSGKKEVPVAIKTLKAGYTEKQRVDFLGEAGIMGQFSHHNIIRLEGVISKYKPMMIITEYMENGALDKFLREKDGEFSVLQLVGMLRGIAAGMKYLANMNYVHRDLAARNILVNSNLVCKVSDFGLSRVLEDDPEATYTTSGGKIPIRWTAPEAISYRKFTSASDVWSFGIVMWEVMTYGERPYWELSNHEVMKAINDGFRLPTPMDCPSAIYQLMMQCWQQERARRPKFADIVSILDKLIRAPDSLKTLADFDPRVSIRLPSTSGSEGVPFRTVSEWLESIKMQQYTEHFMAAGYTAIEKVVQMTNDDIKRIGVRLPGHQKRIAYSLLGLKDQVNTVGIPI

[7] = target: Ephrin type-A receptor 2 (Homo sapiens) (UniProt P29317); details: at 10 µM
[8] = target: T4, Ephrin type-A receptor 3 (Homo sapiens) (UniProt P29320); details: at 1 µM
T4 sequence (whole entry): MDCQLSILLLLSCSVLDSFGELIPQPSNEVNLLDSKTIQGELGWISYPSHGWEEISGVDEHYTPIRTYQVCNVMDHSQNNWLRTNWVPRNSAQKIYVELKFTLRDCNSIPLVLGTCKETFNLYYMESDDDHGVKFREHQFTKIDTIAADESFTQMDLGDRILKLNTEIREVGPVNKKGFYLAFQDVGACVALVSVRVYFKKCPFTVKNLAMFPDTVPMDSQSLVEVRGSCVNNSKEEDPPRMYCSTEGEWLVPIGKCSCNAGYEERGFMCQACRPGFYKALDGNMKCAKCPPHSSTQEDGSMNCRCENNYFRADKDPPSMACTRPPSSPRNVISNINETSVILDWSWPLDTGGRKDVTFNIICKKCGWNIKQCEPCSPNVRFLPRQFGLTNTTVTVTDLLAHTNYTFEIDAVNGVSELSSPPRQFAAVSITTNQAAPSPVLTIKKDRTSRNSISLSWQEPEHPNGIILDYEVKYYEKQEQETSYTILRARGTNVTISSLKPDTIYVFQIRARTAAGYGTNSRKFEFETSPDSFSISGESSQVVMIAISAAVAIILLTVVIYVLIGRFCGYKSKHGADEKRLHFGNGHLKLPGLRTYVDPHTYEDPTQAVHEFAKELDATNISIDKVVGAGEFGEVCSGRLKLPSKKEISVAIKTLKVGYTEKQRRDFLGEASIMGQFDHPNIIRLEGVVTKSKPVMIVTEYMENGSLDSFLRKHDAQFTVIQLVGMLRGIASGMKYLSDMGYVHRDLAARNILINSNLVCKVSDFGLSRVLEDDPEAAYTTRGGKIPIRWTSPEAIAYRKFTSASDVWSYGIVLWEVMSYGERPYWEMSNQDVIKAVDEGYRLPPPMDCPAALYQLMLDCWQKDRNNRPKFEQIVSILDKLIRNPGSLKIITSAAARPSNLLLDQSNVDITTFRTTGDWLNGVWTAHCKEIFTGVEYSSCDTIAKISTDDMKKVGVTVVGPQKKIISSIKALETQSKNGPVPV

[9] = target: T4, Ephrin type-A receptor 3 (Homo sapiens); details: at 10 µM
[10] = target: Ephrin type-A receptor 4 (Homo sapiens) (UniProt P54764); details: at 1 µM
Sequence of Ephrin type-A receptor 4 (Homo sapiens) (P54764 whole entry): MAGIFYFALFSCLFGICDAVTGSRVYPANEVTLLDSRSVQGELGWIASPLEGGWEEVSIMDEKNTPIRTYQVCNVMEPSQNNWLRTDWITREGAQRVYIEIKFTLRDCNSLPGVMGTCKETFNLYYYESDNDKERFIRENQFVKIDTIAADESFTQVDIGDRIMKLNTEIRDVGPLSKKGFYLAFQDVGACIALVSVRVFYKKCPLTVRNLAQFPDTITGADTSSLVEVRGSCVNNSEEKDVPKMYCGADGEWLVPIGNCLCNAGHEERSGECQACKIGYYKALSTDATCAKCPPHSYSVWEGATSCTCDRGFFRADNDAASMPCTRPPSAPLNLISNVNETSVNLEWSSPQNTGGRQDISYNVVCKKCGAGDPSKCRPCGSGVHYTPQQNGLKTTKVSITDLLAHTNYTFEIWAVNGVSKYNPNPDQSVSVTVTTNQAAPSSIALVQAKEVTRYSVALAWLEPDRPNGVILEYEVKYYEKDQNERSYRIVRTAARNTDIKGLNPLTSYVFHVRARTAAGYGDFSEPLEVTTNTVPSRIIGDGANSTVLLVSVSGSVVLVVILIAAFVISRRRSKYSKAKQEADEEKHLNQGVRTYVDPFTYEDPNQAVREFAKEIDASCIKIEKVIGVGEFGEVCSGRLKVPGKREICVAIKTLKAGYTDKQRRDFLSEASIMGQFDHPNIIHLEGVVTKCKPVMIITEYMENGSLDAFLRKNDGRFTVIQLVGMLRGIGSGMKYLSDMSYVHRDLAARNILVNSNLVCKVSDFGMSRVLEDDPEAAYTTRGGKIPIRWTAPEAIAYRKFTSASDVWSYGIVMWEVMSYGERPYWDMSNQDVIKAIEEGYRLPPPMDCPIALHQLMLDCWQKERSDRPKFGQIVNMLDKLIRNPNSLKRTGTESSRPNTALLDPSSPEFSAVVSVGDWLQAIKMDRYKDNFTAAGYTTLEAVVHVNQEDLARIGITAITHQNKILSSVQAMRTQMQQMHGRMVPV

[11] = target: Ephrin type-A receptor 4 (Homo sapiens) (UniProt P54764); details: at 10 µM
[12] = target: Ephrin type-A receptor 5 (Homo sapiens) (UniProt P54756); details: at 1 µM
Sequence of Ephrin type-A receptor 5 (Homo sapiens) (P54756 whole entry): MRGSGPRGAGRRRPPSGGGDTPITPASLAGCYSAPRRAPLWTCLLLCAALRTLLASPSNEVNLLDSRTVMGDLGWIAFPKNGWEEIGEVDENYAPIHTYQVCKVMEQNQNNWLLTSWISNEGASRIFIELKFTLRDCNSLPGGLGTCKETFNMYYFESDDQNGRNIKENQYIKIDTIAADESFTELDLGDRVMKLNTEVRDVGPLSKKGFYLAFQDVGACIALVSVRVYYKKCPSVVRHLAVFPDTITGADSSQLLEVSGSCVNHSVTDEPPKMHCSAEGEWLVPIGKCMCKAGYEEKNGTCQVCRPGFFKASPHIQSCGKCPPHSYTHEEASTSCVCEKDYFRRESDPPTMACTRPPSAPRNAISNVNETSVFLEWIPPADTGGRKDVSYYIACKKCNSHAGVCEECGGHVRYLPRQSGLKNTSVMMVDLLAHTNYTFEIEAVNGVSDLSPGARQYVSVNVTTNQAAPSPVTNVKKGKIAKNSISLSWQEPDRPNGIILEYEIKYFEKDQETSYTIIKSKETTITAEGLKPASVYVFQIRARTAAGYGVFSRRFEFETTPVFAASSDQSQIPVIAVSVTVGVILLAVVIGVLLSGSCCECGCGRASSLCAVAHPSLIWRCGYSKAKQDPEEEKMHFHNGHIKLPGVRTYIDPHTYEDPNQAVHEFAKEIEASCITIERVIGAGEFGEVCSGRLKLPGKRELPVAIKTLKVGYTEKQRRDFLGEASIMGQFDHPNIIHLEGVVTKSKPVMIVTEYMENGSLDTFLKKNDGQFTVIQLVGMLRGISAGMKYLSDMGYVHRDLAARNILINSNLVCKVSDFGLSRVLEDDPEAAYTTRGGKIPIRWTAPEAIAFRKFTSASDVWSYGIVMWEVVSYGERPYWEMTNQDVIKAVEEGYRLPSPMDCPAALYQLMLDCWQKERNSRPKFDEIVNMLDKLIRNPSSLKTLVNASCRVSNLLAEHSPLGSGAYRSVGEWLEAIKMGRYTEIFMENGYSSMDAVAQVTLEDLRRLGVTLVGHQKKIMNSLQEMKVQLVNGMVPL

[13] = target: Ephrin type-A receptor 5 (Homo sapiens) (UniProt P54756); details: at 10 µM
[14] = target: Ephrin type-A receptor 7 (Homo sapiens) (UniProt Q15375); details: at 1 µM
Sequence of Ephrin type-A receptor 7 (Homo sapiens) (Q15375 28-998 limits assumed): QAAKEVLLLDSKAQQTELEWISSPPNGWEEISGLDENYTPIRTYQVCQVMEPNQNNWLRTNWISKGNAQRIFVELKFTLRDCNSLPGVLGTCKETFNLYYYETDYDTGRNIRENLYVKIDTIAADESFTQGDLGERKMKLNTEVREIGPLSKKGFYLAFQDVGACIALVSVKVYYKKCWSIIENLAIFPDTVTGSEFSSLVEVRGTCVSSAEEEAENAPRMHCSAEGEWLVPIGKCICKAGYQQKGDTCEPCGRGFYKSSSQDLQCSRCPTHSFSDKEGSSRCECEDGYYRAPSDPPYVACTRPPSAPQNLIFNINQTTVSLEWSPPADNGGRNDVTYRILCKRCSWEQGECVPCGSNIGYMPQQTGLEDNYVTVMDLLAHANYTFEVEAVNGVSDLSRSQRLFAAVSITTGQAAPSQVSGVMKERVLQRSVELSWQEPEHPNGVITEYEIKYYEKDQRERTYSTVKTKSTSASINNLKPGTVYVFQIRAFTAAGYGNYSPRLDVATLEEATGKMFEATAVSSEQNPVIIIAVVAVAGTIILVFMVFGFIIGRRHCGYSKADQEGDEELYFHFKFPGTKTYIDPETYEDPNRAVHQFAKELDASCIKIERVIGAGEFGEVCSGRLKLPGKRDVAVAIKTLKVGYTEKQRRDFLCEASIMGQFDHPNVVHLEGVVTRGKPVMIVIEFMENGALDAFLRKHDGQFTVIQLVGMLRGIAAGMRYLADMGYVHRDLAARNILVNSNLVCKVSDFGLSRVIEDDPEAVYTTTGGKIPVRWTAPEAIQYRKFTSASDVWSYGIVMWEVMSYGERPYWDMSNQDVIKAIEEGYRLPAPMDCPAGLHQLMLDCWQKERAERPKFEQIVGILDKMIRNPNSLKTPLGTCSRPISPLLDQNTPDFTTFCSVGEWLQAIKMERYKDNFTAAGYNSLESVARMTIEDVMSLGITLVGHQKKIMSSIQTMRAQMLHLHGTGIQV

[15] = target: Ephrin type-A receptor 7 (Homo sapiens) (UniProt Q15375); details: at 10 µM
[16] = target: T5, Ephrin type-A receptor 8 (Homo sapiens) (UniProt P29322); details: at 1 µM
T5 sequence (whole entry): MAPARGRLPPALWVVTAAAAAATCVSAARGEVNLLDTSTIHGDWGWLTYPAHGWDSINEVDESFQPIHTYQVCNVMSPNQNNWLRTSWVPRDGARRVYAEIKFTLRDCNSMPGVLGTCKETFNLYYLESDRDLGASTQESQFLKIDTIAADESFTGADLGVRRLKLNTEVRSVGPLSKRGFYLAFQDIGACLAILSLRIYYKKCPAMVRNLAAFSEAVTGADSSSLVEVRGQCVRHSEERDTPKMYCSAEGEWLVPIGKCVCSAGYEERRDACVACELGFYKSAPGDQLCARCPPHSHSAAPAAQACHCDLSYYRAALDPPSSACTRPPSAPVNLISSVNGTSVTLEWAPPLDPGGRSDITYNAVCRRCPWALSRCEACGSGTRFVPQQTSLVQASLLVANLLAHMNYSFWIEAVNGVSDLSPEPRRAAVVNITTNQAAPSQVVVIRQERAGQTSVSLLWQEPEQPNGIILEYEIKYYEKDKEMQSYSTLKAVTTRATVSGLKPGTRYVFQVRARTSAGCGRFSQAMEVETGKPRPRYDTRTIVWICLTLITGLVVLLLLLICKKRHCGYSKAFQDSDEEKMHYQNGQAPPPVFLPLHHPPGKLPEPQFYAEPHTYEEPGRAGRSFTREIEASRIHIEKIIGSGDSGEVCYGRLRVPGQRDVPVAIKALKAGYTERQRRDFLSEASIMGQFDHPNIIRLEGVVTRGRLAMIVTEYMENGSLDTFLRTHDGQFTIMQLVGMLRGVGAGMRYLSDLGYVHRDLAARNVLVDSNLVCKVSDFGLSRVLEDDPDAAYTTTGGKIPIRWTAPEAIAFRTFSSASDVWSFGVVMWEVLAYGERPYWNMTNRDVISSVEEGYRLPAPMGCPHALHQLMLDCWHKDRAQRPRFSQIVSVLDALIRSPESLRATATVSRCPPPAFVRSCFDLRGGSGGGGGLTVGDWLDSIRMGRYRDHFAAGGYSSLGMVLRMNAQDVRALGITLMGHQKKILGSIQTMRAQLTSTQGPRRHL

[17] = target: T5, Ephrin type-A receptor 8 (Homo sapiens); details: at 10 µM
[18] = target: T6, Ephrin type-B receptor 1 (Homo sapiens) (UniProt P54762); details: at 1 µM
T6 sequence (whole entry): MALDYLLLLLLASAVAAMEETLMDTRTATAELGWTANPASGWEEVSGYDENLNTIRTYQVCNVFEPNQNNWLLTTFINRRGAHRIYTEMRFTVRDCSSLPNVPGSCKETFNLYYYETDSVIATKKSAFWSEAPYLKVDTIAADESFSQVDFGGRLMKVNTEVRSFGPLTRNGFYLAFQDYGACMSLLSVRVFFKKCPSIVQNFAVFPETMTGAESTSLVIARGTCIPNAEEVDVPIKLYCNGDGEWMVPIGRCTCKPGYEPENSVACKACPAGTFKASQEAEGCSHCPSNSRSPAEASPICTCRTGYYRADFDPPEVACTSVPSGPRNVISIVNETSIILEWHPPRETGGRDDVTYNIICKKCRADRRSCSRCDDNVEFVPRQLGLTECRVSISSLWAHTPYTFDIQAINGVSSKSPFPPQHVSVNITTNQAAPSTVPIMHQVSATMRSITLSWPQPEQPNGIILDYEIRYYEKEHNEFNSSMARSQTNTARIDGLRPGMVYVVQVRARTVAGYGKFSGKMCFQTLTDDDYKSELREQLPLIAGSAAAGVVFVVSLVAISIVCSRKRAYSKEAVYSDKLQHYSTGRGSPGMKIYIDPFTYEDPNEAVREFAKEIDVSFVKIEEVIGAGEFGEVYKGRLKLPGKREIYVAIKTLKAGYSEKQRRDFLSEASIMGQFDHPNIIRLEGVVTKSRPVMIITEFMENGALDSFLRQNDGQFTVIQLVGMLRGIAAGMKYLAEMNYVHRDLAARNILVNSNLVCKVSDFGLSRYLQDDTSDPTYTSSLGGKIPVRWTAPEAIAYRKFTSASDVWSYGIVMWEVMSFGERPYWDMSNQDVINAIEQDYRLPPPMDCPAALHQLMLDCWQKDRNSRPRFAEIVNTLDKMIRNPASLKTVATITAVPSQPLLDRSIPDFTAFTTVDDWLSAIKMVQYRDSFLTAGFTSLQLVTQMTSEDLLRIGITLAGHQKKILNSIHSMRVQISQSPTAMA

Row | Compound | residual activity [1] [%] | residual activity [2] [%] | residual activity [3] [%] | residual activity [4] [%] | residual activity [5] [%] | residual activity [6] [%] | residual activity [7] [%] | residual activity [8] [%] | residual activity [9] [%] | residual activity [10] [%] | residual activity [11] [%] | residual activity [12] [%] | residual activity [13] [%] | residual activity [14] [%] | residual activity [15] [%] | residual activity [16] [%] | residual activity [17] [%] | residual activity [18] [%]
1 | CCC(=O)Nc1ccc2ncnc(Nc3cccc(Br)c3)c2c1 | 77 | 99 | 82 | 71 | 89 | 105 | 90 | 105 | 82 | 106 | 92 | 101 | 99 | 92 | 76 | 97 | 88 | 97
2 | Cn1cc(/C=C2\C(=O)Nc3ccc(S(N)(=O)=O)cc32)c2ccccc21 | 3 | 102 | 99 | 89 | 107 | 100 | 72 | 50 | 13 | 96 | 89 | 54 | 53 | 32 | 9 | 88 | 54 | 66
3 | CO[C@H]1[C@@H](OC)C[C@H](C)[C@@H](OC)C2=CC(=O)C=C(NC(=O)/C(C)=C/C=C/[C@H](OC)[C@@H](OC(N)=O)/C(C)=C/[C@@H]1C)C2=O | 88 | 95 | 101 | 94 | 102 | 105 | 113 | 101 | 85 | 110 | 112 | 107 | 95 | 95 | 96 | 96 | 105 | 109
